PubChem BioAssay (NCATS)
Results filed as inconclusive are left out. Active and inactive are the calls of the source. The call rests on the fitted dose curve; in most records, active means well fitted cell-killing curve with a large enough effect; inconclusive means small, poorly fitted or top-dose-only effect, or effect the other way; inactive means flat fitted curve, though single readings scatter.

Assays:
Assay in all cases: Primary qHTS to identify gynecologic anti-cancer compounds using libraries of approved drugs and bioactive compounds (AID 1345084); further: nearly all actives have a fitted effect of over 55% in size
CAOV3 = settings: Gynecologic cancer cell panel viability, ATPlite luminescence, 48 h; series mostly up to 57.5 µM
In short: (§1)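 Luminescence from the ATPlite ATP-monitoring reagent indicates viable cell number; lower signal means cytotoxicity. Cells received compound 16 h after seeding and were exposed for 48 h across five concentrations.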

CASKI = settings: Gynecologic cancer cell panel viability, ATPlite luminescence, 48 h; series mostly up to 57.5 µM
In short: as §1

Es-2 = settings: Gynecologic cancer cell panel viability, ATPlite luminescence, 48 h; series mostly up to 57.5 µM
In short: as §1

HeLa = settings: Gynecologic cancer cell panel viability, ATPlite luminescence, 48 h; series mostly up to 57.5 µM
In short: as §1

Hek293T = settings: Gynecologic cancer cell panel viability, ATPlite luminescence, 48 h, control line for the selectivity index; series mostly up to 57.5 µM
In short: as §1

JEG-3 = settings: Gynecologic cancer cell panel viability, ATPlite luminescence, 48 h; series mostly up to 57.5 µM
In short: as §1

OV90 = settings: Gynecologic cancer cell panel viability, ATPlite luminescence, 48 h; series mostly up to 57.5 µM
In short: as §1

PA-1 = settings: Gynecologic cancer cell panel viability, ATPlite luminescence, 48 h; series mostly up to 57.5 µM
In short: as §1

Tov-21-G = settings: Gynecologic cancer cell panel viability, ATPlite luminescence, 48 h; series mostly up to 57.5 µM
In short: as §1

Tov112D = settings: Gynecologic cancer cell panel viability, ATPlite luminescence, 48 h; series mostly up to 57.5 µM
In short: as §1
On the % scale 0 is the no-effect control and ±100 the full control effect.

CC1(C)CCCC2(C)C(CO)C3CCC2C31 (stereo not given)
inactive: Potency (CAOV3) | Potency (CASKI) | Potency (Es-2) | Potency (HeLa) | Potency (Hek293T) | Potency (JEG-3) | Potency (OV90) | Potency (PA-1) | Potency (Tov-21-G) | Potency (Tov112D)

CC(=O)NCCCCn1c2c(c3ccccc31)C(=O)NCC2
inactive: Potency (CAOV3) | Potency (CASKI) | Potency (Es-2) | Potency (HeLa) | Potency (Hek293T) | Potency (JEG-3) | Potency (OV90) | Potency (PA-1) | Potency (Tov-21-G) | Potency (Tov112D)

Cc1coc2c1CC1OC1(C)CCC1OC1(C)C2 (stereo not given)
inactive: Potency (CAOV3) | Potency (CASKI) | Potency (Es-2) | Potency (HeLa) | Potency (Hek293T) | Potency (JEG-3) | Potency (OV90) | Potency (PA-1) | Potency (Tov-21-G) | Potency (Tov112D)

COc1cc(C)c(C(=O)O[C@H]2[C@@H](O)[C@H](n3ccc(=O)[nH]c3=O)O[C@@H]2CO)c(OC)c1
inactive: Potency (CAOV3) | Potency (CASKI) | Potency (Es-2) | Potency (HeLa) | Potency (Hek293T) | Potency (JEG-3) | Potency (OV90) | Potency (PA-1) | Potency (Tov-21-G) | Potency (Tov112D)

COC1=CC(=O)O[C@@H](/C=C/c2ccccc2)[C@@H]1O
inactive: Potency (CAOV3) | Potency (CASKI) | Potency (Es-2) | Potency (HeLa) | Potency (Hek293T) | Potency (JEG-3) | Potency (OV90) | Potency (PA-1) | Potency (Tov-21-G) | Potency (Tov112D)

O=C(/C=C/c1c(C(=O)O)[nH]c2cc(Cl)cc(Cl)c12)Nc1ccccc1
inactive: Potency (CAOV3) | Potency (CASKI) | Potency (Es-2) | Potency (HeLa) | Potency (Hek293T) | Potency (JEG-3) | Potency (OV90) | Potency (PA-1) | Potency (Tov-21-G) | Potency (Tov112D)

COC(=O)[C@@H]1C2CC3c4[nH]c5ccccc5c4CCN3CC2CC[C@@H]1O (stereo not given in full)
inactive: Potency (CAOV3) | Potency (CASKI) | Potency (Es-2) | Potency (HeLa) | Potency (Hek293T) | Potency (JEG-3) | Potency (OV90) | Potency (PA-1) | Potency (Tov-21-G) | Potency (Tov112D)

C[C@@H]1O[C@@H](OC[C@H]2O[C@@H](OCC3CCC4CC3C4(C)C)[C@H](O)[C@@H](O)[C@@H]2O)[C@H](O)[C@H](O)[C@H]1O (stereo not given in full)
inactive: Potency (CAOV3) | Potency (CASKI) | Potency (Es-2) | Potency (HeLa) | Potency (Hek293T) | Potency (JEG-3) | Potency (OV90) | Potency (PA-1) | Potency (Tov-21-G) | Potency (Tov112D)

COCC(=O)N1CCc2cc(-c3csc(NC(=O)c4cc(OC)cc(OC)c4)n3)ccc21
inactive: Potency (CAOV3) | Potency (CASKI) | Potency (Es-2) | Potency (HeLa) | Potency (Hek293T) | Potency (JEG-3) | Potency (OV90) | Potency (PA-1) | Potency (Tov-21-G) | Potency (Tov112D)

CC/C=C/CC1=C(CCCCCCCC(=O)O)CCC1=O
inactive: Potency (CAOV3) | Potency (CASKI) | Potency (Es-2) | Potency (HeLa) | Potency (Hek293T) | Potency (JEG-3) | Potency (OV90) | Potency (PA-1) | Potency (Tov-21-G) | Potency (Tov112D)

O=C(O)Cc1nn(Cc2nc3cc(C(F)(F)F)ccc3s2)c(=O)c2nccnc12
inactive: Potency (CAOV3) | Potency (CASKI) | Potency (Es-2) | Potency (HeLa) | Potency (Hek293T) | Potency (JEG-3) | Potency (OV90) | Potency (PA-1) | Potency (Tov-21-G) | Potency (Tov112D)

COC(=O)C1=COC(O[C@@H]2O[C@H](CO)[C@@H](O)[C@H](O)[C@H]2O)/C(=C\COC(=O)c2ccc(OC3OC(CO)C(O)C(O)C3O)c(OC)c2)C1CC(=O)OCCc1ccc(O)cc1 (stereo not given in full)
inactive: activity change, negative = cytotoxicity (CAOV3) -8.27% [at 11.6 µM] | activity change, negative = cytotoxicity (CASKI) 3.94% [at 11.6 µM] | activity change, negative = cytotoxicity (Es-2) 1.38% [at 11.6 µM] | activity change, negative = cytotoxicity (HeLa) 2.44% [at 11.6 µM] | activity change, negative = cytotoxicity (Hek293T) 17.6% [at 11.6 µM] | activity change, negative = cytotoxicity (JEG-3) 2.03% [at 11.6 µM] | activity change, negative = cytotoxicity (OV90) 1.39% [at 11.6 µM] | activity change, negative = cytotoxicity (PA-1) -0.972% [at 11.6 µM] | activity change, negative = cytotoxicity (Tov-21-G) 2.92% [at 11.6 µM] | activity change, negative = cytotoxicity (Tov112D) 6.58% [at 11.6 µM]

C[C@@H](Nc1cc(NS(=O)(=O)N2CCC2)nc(SCc2cccc(F)c2F)n1)[C@@H](O)CO
inactive: Potency (CAOV3) | Potency (CASKI) | Potency (Es-2) | Potency (HeLa) | Potency (Hek293T) | Potency (JEG-3) | Potency (OV90) | Potency (PA-1) | Potency (Tov-21-G) | Potency (Tov112D)

COC(=O)C1=CO[C@@H](O[C@@H]2O[C@H](CO)[C@@H](O)[C@H](O)[C@H]2O)[C@@H]2[C@@H](C(=O)OC)[C@@H](O)C(O)[C@H]12 (stereo not given in full)
inactive: Potency (CAOV3) | Potency (CASKI) | Potency (Es-2) | Potency (HeLa) | Potency (Hek293T) | Potency (JEG-3) | Potency (OV90) | Potency (PA-1) | Potency (Tov-21-G) | Potency (Tov112D)
